We go through 41 molecules from PubChem BioAssay AID602405 (Broad Institute, 2012).

Molecules are shown by their SMILES. Screen size: about 360,000 compounds; about 350 (0.097%) were called active. For the sample, actives were picked, then their nearest neighbours and some compounds at random. Values without a mark were called inactive. Cut-off read from the data, not from the text of the source: active = inhibition above about 16% (passing the limit was not always enough); inconclusive = no clear call, values can overlap the other calls; inactive = below that.

The test system of this test is UDP-N-acetylbacillosamine N-acetyltransferase PglD (Campylobacter jejuni). Briefly: blockers of PglD enzyme activity – biochemical, DTNB colorimetric, single point, primary screen (AID 602405). As to conditions: purified PglD enzyme, DTNB colorimetric CoA detection; at 12.5 µM; active compounds read high.
With `Cc1noc(C)c1NC(=O)Nc1ccc2c(c1)CC(=O)N([C@H](C)CO)C[C@H](C)[C@H](CN(C)C(=O)NC(C)C)O2`, the inhibition is 2.55%. For `COc1ccc(NC(=O)Nc2cccc3c2O[C@H](CN(C)C(=O)Nc2cccc4ccccc24)[C@H](C)CN([C@H](C)CO)C3=O)cc1`, the inhibition was 2.27%.

As for `CCCC(=O)Nc1ccc(C(=O)NCCCn2ccnc2)cc1`, the inhibition is -0.628%. Regarding `C[C@@H]1CN([C@@H](C)CO)C(=O)c2cc(NC(=O)CCCN(C)C)ccc2O[C@@H](C)CCCCO[C@H]1CN(C)Cc1ccc2c(c1)OCO2`, the inhibition is -1.38%. Regarding `O=C(NCc1ccncc1)C1CCN(C(=O)c2cccc(Cl)c2)CC1`, the inhibition was 22.3% (active). Take `O=C(Nc1ccccc1F)N1C[C@H]2[C@@H](c3ccccc31)[C@@H](CO)N2C(=O)Cc1cccnc1`: the inhibition is 5.55%. For `Cc1noc(C)c1NC(=O)Nc1ccc2c(c1)C(=O)N([C@@H](C)CO)C[C@H](C)[C@H](CN(C)Cc1ccc(C(=O)O)cc1)OCCCC[C@@H](C)O2`, the inhibition is 0.986%.

Regarding `CS(=O)(=O)Nc1ccc2c(c1)[C@H]1C[C@@H](CC(=O)NCCc3ccccc3)O[C@@H](CO)[C@H]1O2`, the inhibition was 1.04%. Turning to `C/C=C/c1ccc2c(c1)O[C@H](CN(C)C(C)=O)[C@H](C)CN([C@H](C)CO)S2(=O)=O`, the inhibition is -0.698%. The same measure for `CC(C)C(=O)Nc1ccc2c(c1)C(=O)N(C)[C@@H]1CC[C@@H](CC(=O)NCCc3ccccc3)O[C@H]1CO2`: -3.51%. Regarding `Cc1csc(SCC(=O)Nc2ccc(C)c(S(=O)(=O)N(C)C)c2)n1`, the inhibition was 3.71%.

Regarding `C/C=C/c1ccc2c(c1)O[C@@H](CN(C)C(=O)C1CCOCC1)[C@H](C)CN([C@H](C)CO)S2(=O)=O`, the inhibition is -2.4%. For `CC(C)NC(=O)Nc1ccc2c(c1)C(=O)N([C@H](C)CO)C[C@@H](C)[C@@H](CN(C)S(=O)(=O)c1cccs1)OCCCC[C@@H](C)O2`, the inhibition was -0.385%. `O=C(C[C@H]1C[C@@H]2c3cc(NC(=O)C4CCC4)ccc3O[C@@H]2[C@@H](CO)O1)NCCN1CCCCC1`: the inhibition is 3.36%. For `CCOc1ccc(OCc2ccc(C(=O)Nc3cccc(C)n3)o2)cc1` the value was 1.24%; for `C[C@@H]1CCCCO[C@@H](CN(C)Cc2ccc(C(=O)O)cc2)[C@H](C)CN([C@H](C)CO)C(=O)c2cc(NC(=O)Nc3ccc(F)cc3)ccc2O1`, 0.576%; for `CC(C)CCC(C)NC(=O)c1ccc2nccnc2c1` (stereo unspecified), -0.116%. As for `COc1ccccc1CNC(=O)C[C@@H]1CC[C@@H]2[C@@H](COc3ccc(NC(=O)Nc4ccc(F)c(F)c4)cc3C(=O)N2C)O1`, the inhibition is 0.834%. On to `CC(C)CC#Cc1ccc2c(c1)O[C@H](CN(C)C(=O)CC1CC1)[C@@H](C)CN([C@@H](C)CO)S2(=O)=O`, for which the inhibition was 0.792%. Consider `CN1c2ccc(-c3ccccc3F)cc2[C@H]2[C@H](CCN2C(=O)Nc2cc(F)ccc2F)[C@H]1CO`, for which the inhibition is -0.933%. For `O=C(Nc1ccc(Sc2ccc(Br)cc2)cc1)c1ccco1`, the inhibition is 20.2% (active). For the molecule `C[C@@H]1CN([C@H](C)CO)S(=O)(=O)c2ccc(/C=C/c3ccccc3)cc2O[C@@H]1CN(C)C(=O)Nc1ccc(F)cc1`, the inhibition was 4.65%. For the molecule `CO[C@@H]1CN(C)C(=O)c2cc(NC(=O)NC3CCCCC3)ccc2OC[C@H](C)N(CC2CCOCC2)C[C@H]1C`, the inhibition is -1.39%.

Consider `COc1cccc(C(=O)Nc2ccc3c(c2)C(=O)N(C)[C@H]2CC[C@H](CC(=O)N[C@@H](C)c4ccccc4)O[C@H]2CO3)c1`, for which the inhibition is 0.936%. For `COc1cccc(S(=O)(=O)N[C@H]2C=C[C@H](CC(=O)NC3Cc4ccccc4C3)O[C@@H]2CO)c1` the value was -1.14%; for `CCCNC(=O)[C@H]1[C@H](CO)[C@H]2Cn3c(ccc(C4=CCCC4)c3=O)[C@H]2N1C(=O)CC1CC1`, 0.913%; for `O=C(C[C@@H]1CC[C@H]2[C@@H](COC[C@@H](O)CN2C(=O)Nc2ccc(Cl)cc2)O1)NC1Cc2ccccc2C1`, 2.05%. The same measure for `C[C@H]1CN([C@@H](C)CO)S(=O)(=O)c2ccc(C#Cc3ccccc3F)cc2O[C@@H]1CN(C)C(=O)c1ccc2c(c1)OCO2`: 1.7%; for `COc1ccc(S(=O)(=O)NC(C)C(=O)N2CCCCCC2)cc1` (stereo unspecified): 2.86%; for `C[C@H]1CCCCO[C@H](CN(C)C(=O)CCC(F)(F)F)[C@@H](C)CN([C@@H](C)CO)C(=O)c2cc(NC(=O)Nc3ccc4c(c3)OCO4)ccc2O1`: 0.932%. Turning to `CO[C@@H]1CN(C)C(=O)c2cc(NC(=O)C3CC3)ccc2OC[C@H](C)N(Cc2ccc(F)cc2)C[C@@H]1C`, the inhibition is -0.858%. In the case of `C[C@@H]1CN([C@@H](C)CO)C(=O)c2c(c3ccccc3n2C)-c2ccccc2CO[C@H]1CN(C)C(=O)N[C@H](C)c1ccccc1`, the inhibition was -3.17%. As for `Cc1noc(C)c1S(=O)(=O)Nc1ccc2c(c1)CC(=O)N([C@@H](C)CO)C[C@@H](C)[C@H](CN(C)C)O2`, the inhibition is -1.66%. With `CC(C)C#Cc1ccc([C@@H]2[C@H]3CN(C(=O)NC(C)C)CCCCN3[C@H]2CO)cc1`, the inhibition was 1.97%.

On to `C[C@@H]1CN([C@@H](C)CO)C(=O)Cc2cc(NS(=O)(=O)c3ccc(Cl)cc3)ccc2O[C@H]1CN(C)Cc1ccc(C(F)(F)F)cc1`, for which the inhibition is 3.04%. With `COCC#Cc1cnc2c(c1)C(=O)N([C@@H](C)CO)C[C@@H](C)[C@H](CN(C)C(=O)C1CCOCC1)O2`, the inhibition was 4.25%.

On to `CC(C)(C)c1ccc(CN2C(=O)c3ccccc3S2(=O)=O)cc1`, for which the inhibition was 41.7% (active). Regarding `C[C@@H]1CN([C@@H](C)CO)C(=O)c2cc(N(C)C)ccc2O[C@@H](C)CCCCO[C@H]1CN(C)C(=O)CCCN(C)C`, the inhibition is 2.35%. Take `O=C(N[C@H]1C=C[C@@H](CC(=O)N2CCN(c3ccccc3)CC2)O[C@@H]1CO)c1ccncc1`: the inhibition is 1.58%. For `O=C(C[C@@H]1CC[C@H](NC(=O)C2CC2)[C@H](CO)O1)NCc1ccccc1Cl` the value was -4.45%; for `COCC#Cc1ccc2c(c1)O[C@@H](CN(C)C(C)=O)[C@H](C)CN([C@H](C)CO)S2(=O)=O`, 2.69%.
